Screening results as filed in PubChem BioAssay.
ADAM10 inh = ADAM10 inhibition, QFRET primary screen; recombinant ADAM10, EDANS/DABCYL FRET peptide cleavage, 3 h; inhibition, % at 7 µM; actives 0.62% (n = 370,000);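 active = inhibition above a per-campaign cutoff equal to the mean of compounds falling between control-based bounds plus 3 SD, cut at about 20% in these data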;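 also: 0% = DMSO wells while the 100% control is not disclosed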
ADAM17 inh = ADAM17 inhibition, QFRET primary screen; recombinant ADAM17, EDANS/DABCYL FRET peptide cleavage; actives 0.83% (n = 370,000); P78536; inhibition, % at 6.95 µM;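 active = inhibition above the mean of compounds lying between control limits plus 3 SD, set per campaign, cut at about 8.5% in these data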;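 also: 0% = DMSO-only wells as the low control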
rCAG RNA binder = r(CAG) repeat RNA binding; TO-PRO-1 dye displacement fluorescence; actives 1.3% (n = 370,000); AID 651821; inhibition, % at 3 µM;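 active = inhibition above the plate cutoff, the mean of all test compounds on that plate plus 3 SD, cut at about 35% in these data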;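 also: 0% = DMSO alone and 100% = 100 µM mitoxantrone as full dye displacement; higher means more dye released from RNA so lower well fluorescence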
GRIN3A LBD mod = NR3A (human) ligand-binding domain modulation. NR3A LBD differential scanning fluorimetry, Tm shift; 0% = protein alone, 100% = glycine-bound protein. Tm shift relative to glycine control, % at 25 µM. actives 2.5% (n = 340,000). AID 1259313;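 active = melting temperature shift of at least 10% of the positive control shift, at one fixed dose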
proKLK7 act = activates the human kallikrein-7 zymogen; P49862; purified proKLK7, EDANS-DABCYL substrate fluorescence; 100% is mature enzyme control, 0% vehicle; activation, % at 7 µM; actives 0.9% (n = 370,000); AID 652039;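 active = activation above the mean of all tested compounds plus 3 SD, computed per campaign excluding outliers beyond control limits, cut at about 13% in these data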
Target sequence (P49862 whole entry, looked up): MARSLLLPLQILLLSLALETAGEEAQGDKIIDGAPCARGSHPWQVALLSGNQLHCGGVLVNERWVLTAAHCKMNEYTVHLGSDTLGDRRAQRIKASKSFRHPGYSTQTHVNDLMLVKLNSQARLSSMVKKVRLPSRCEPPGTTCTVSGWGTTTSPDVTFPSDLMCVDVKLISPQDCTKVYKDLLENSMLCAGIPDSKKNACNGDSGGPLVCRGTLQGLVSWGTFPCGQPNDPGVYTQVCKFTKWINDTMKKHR
AHR activator = activators of human aryl hydrocarbon receptor. P35869. AHR-responsive luciferase reporter cells, luminescence. activation, % at 5 µM. actives 2.5% (n = 320,000); in the data active = activation above about 47%;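 also: 0% = vehicle wells and 100% = reference agonist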
rCAG bind conf = r(CAG) RNA repeat binding, confirmation; shares compounds with rCAG RNA binder; TO-PRO-1 dye displacement fluorescence; inhibition, % at 3 µM; actives 70% (n = 4,300);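 active = inhibition above a per-plate cutoff, the mean inhibition of sample wells plus 3 SD, cut at about 35% in these data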;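 also: loss of TO-PRO-1 fluorescence as compound displaces dye from 1x1 AA loop RNA; 0% = DMSO only wells and 100% = 100 µM mitoxantrone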
dCAG dye counter = disrupts DNA CAG TO-PRO-1 complex, flagging rCAG hits; shares compounds with rCAG RNA binder; d(CAG) DNA oligo TO-PRO-1 dye displacement, fluorescence; inhibition, % at 3 µM; actives 94% (n = 4,300); AID 652068;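 active = inhibition above its plate's cutoff, the mean test-well inhibition plus 3 SD, cut at about 4.8% in these data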;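 also: 0% = DNA dye mix with DMSO and 100% = 100 µM mitoxantrone; hits displace the dye from DNA and so lower well fluorescence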
* hit, by the source's call; · = not tested or not shown. The list is not random: actives were taken first. Their share in the collection is about 7%.

SMILES	ADAM10 inh	ADAM17 inh	rCAG RNA binder	GRIN3A LBD mod	proKLK7 act	AHR activator	rCAG bind conf	dCAG dye counter
CC1(C(=O)NS(=O)(=O)c2cccc(Cl)c2)CCN1C(=O)c1ccccc1CCc1ccccc1 (stereo not given)	-16	-2	61*	·	0	·	60*	22*
CCOC(=O)C1=CCN(S(=O)(=O)c2ccc(C)cc2)C1c1cccc(Cl)c1 (stereo not given)	-7	7	4	·	-1	·	·	·
Cc1ccc(-n2nnnc2SCC(=O)NC(C(=O)O)(c2ccccc2)c2ccccc2)cc1C	-5	-1	38*	-1	0	2	38*	10*
CCc1cc2c(nc1CC)CCCN2Cc1ccccc1C(F)(F)F	-156	-48	5	·	-2	·	·	·
O=c1[nH]n2c(=O)c3c([nH]c2c1N=Nc1cccc(C(F)(F)F)c1)CCCC3	11	4	99*	-1	0	0	76*	42*
N#C/C(=N\Nc1cccc(C(F)(F)F)c1)C(=O)c1csc(-c2cccnc2)n1	8	2	86*	11*	0	1	80*	49*
Cc1ccccc1S(=O)(=O)NC(=O)C1(C)CCN1C(=O)Cc1ccc(C(C)(C)C)cc1 (stereo not given)	-16	1	40*	·	0	·	33	8.7*
COc1ccc(CC(=O)NNC(=O)CSc2nnc(Cc3ccc(OC)cc3)n2-c2ccccc2)cc1	1	0	-5	1	0	1	·	·
COC(=O)[C@]12C[C@H](CC(=O)N3CCN(C(=O)C4CC4)CC3)C(=O)N(Cc3ccccc3)C1=C[C@H](C1CCCC1)O[C@@H]2C	3	-2	1	·	0	·	·	·
CC1(C(=O)NS(=O)(=O)c2ccc(C#N)cc2)CCN1C(=O)C1(c2ccccc2)CCCC1 (stereo not given)	0	2	23	·	0	·	·	·
COc1cc2cc3c(N)c(C(=O)NCc4ccco4)sc3nc2cc1OC	·	·	·	0	·	-5	·	·
COc1ccc(C2=NOC(Cn3nc(-c4ccccc4C)cc3C(=O)O)C2)cc1 (stereo not given)	9	4	39*	1	1	1	19	5.0*
CC(C)(C)OC(=O)C[C@H]1C/C=C\C[C@H](CC(=O)NCCO)C(=O)N[C@@H](c2ccccc2)COC1=O	-4	-2	-7	0	0	1	·	·
Cc1cccc(-n2ccc(=O)c(C(=O)Nc3ccc(S(=O)(=O)Nc4nccs4)cc3)n2)c1	-4	3	65*	-14	-1	0	14	6.0*
N#C/C(=C\c1ccc(C(=O)O)cc1)c1nc2sc3c(c2c(=O)[nH]1)CCCC3	-2	-6	45*	1	0	·	55*	22*
O=C(O)c1ccc(Cl)c(S(=O)(=O)N(Cc2ccccc2)c2ccccc2)c1	1	-3	38*	3	0	1	39*	9.6*
CCCOP(=O)(c1ccc(N(C)C)cc1)C(Nc1ccccc1)c1ccc(C)cc1 (stereo not given)	9	5	-6	2	1	1	·	·
O=C(O)c1cccc(NC(=O)c2ccc(COc3ccc(Cl)cc3)cc2)c1	-5	-1	47*	1	-1	4	54*	16*
O=C(O)CCC(=O)Nc1ccc(-c2nc3ccc(C(=O)c4ccccc4)cc3[nH]2)cc1	-15	-11	45*	-1	0	1	35*	7.9*
COC(=O)c1cc2c(c3c4ccccc4n(S(=O)(=O)c4ccc(OC)cc4)c13)C(=O)N(Cc1ccc(N(C)C)cc1)C2	13	2	15	·	0	·	·	·
Cc1cc(NS(=O)(=O)c2ccc(NC(=O)C(C)Oc3ccc(Cl)cc3)cc2)no1 (stereo not given)	7	-1	31	-2	1	2	·	·
O=C(O)CN1C(=O)/C(=C\c2cc(Br)ccc2OCc2ccc(Cl)cc2)SC1=S	9	-3	88*	4	0	·	94*	74*
Cc1ccccc1OCC(=O)N/N=C/c1sc(=O)n(Cc2cccc(C(=O)O)c2)c1Cl	1	-2	46*	-1	0	1	40*	11*
